PubChem BioAssay AID1851 (National Center for Advancing Translational Sciences (NCATS), 2009)
Where “and” joins values, the source holds several entries; their conditions need not be identical. Equal entries are not always repeated. Screen size: about 16,000 compounds; about 5,800 (36%) were called active. Another 23% or so got no clear call; they are omitted. The call rests on the fitted dose curve; in most records, active means well fitted curve in the direction sought with a large enough effect; inconclusive means small, poorly fitted or top-dose-only effect, or effect the other way; inactive means no such curve, though single readings can be large or run the other way. The list shows a part of the results.

Each compound was assayed against Cytochrome P450 2C19 (Homo sapiens) (UniProt P33261) (assay: Cytochrome panel assay with activity outcomes). Conditions: recombinant CYP, pro-luciferin dealkylation, luminescence, p450-cyp2c19; series mostly up to 57.1 µM; activity, negative = inhibition: at the top concentration.
On the % scale 0 is the no-effect control and ±100 the full control effect.

Sequence of Cytochrome P450 2C19 (Homo sapiens) (P33261 whole entry, looked up): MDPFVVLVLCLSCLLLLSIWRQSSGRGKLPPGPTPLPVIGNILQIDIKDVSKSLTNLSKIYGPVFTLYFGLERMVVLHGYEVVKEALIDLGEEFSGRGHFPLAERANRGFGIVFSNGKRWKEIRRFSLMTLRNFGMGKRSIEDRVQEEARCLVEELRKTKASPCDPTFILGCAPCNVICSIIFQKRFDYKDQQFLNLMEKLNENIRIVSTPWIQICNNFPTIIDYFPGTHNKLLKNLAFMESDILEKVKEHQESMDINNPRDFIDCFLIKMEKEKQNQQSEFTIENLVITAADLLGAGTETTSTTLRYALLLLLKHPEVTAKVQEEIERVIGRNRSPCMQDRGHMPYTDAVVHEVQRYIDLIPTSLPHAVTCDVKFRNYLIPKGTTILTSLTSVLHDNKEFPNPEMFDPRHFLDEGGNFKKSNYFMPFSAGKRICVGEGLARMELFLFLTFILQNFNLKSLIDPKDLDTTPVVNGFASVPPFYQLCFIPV

activity, negative = inhibition, inactive:
Cc1cnc(CNc2ncnc3ccc(-c4ccoc4)cc23)cn1 -4.33%
CC1(C)S[C@@H]2[C@H](NC(=O)[C@@H](N)c3ccc(O)cc3)C(=O)N2[C@H]1C(=O)O 3.5% [at 25.6 µM]
CC(=O)OC[C@@H]1O[C@@H](O/N=C2/C[C@@H](O)[C@@H](O)[C@@H]3[C@@H]4C(=O)N(C[C@@H]5CCCO5)C(=O)[C@H]4CC[C@@H]23)[C@H](OC(C)=O)[C@H](OC(C)=O)[C@@H]1OC(C)=O 3.68% [at 11.4 µM]
O=C(O)c1cc([N+](=O)[O-])ccc1NCCCc1ccccc1 -3.04%
COc1ccc(NC(=O)N2CCC3(CC2)CCN(C(=O)c2cccn2C)CC3)cc1 9.41%
CSc1nc(Oc2ccc(=O)[nH]n2)nc(N(C)C)n1 -10.6%
CN(C)c1ncc2nc(-c3cc(F)cc(F)c3)c(=O)n(Cc3ccc(F)cc3)c2n1 36.3%
Nc1nc2c(C(=O)NCc3cccs3)nnn2c2cccc(Cl)c12 12.5% [at 11.4 µM]
CCCn1c(N)[n+](CC(=O)c2ccco2)c2ccccc21 -19%
N[C@@H](CSC(=O)c1ccccc1)C(=O)O 16.7% [at 11.4 µM]
O=C(Nc1cccc(F)c1)N1CC[C@@]2(CCCN(C(=O)c3cnccn3)C2)C1 26.6%
C[C@@]12CC3CC(N)(C1)C[C@@](C)(C3)C2 -6.2% [at 25.6 µM]
CC(C)=NOC[C@@H](O)COCc1ccco1 -10.6% [at 11.4 µM]
CCOC(=O)c1[nH]c2cc(OC)c(OC)cc2c1NC(=O)c1nonc1C -17.1%
COc1ccccc1CN1CCCC2(CCNCC2)C1 -24.4%
CCNc1ncc2nc(-c3ccc(Cl)cc3)c(=O)n(C3CC3)c2n1 -23.3%
CCOc1ccc(N=C2NC(=O)C(CC(=O)O)S2)cc1 (stereo unspecified) -16.7%
FC(F)(F)c1ccccc1-c1nc(NCCN2CCOCC2)c2ccccc2n1 -29.9%
COC(=O)N1CCC2(CC1)CCN(c1ncccn1)CC2 9.12%
O=C(c1cnccn1)N1CCC2(CC1)CCN(c1ccccc1)CC2 -19.7%
CN(C)CCCN=c1c2ccccc2n(C)c2[nH]c(=O)n(C)c(=O)c12 31% [at 11.4 µM]
O=C1C[C@@H](O)[C@@H](O)[C@H]2[C@@H]3C(=O)N(Cc4ccccc4)C(=O)[C@@H]3CC[C@H]12 -9.62% [at 11.4 µM] and 25.4% [at 11.4 µM]

AC50, active:
Fc1ccc(C2=Nn3c(Cc4ccccc4F)nnc3SC2)cc1 3.98 µM
Cc1ccc(-c2nn(C)c(=O)c3ccccc23)cc1CNC(=O)Cn1nc(-c2ccccc2)c2ccccc2c1=O 7.94 µM
Fc1ccc(-c2csc(N3CCC(c4ccccc4)C3)n2)cc1 (stereo unspecified) 11.2 µM
Cc1cc(C=O)c(C)n1-c1ccc(NC2CCCC2)c([N+](=O)[O-])c1 6.31 µM
COc1ccc2[nH]cc(CCNc3ccnc(-c4ccccc4C(F)(F)F)n3)c2c1 25.1 µM
CCOc1cc(C)ccc1OCc1nnc(SCC(=O)c2cccc([N+](=O)[O-])c2)n1C 14.1 µM
O=C(Cn1nnc(-c2ccccc2)n1)OCc1ccccc1 3.98 µM
Cc1cc(C)c2c(-n3cccc3)nn(CC#N)c2n1 11.2 µM
CSc1nsc(SC)c1C(=O)Nc1ccc(C)cc1 8.91 µM
CC(=O)N1CCN(S(=O)(=O)c2ccccc2)C1c1ccccc1 (stereo unspecified) 11.2 µM
Cc1ccccc1-c1cc(C(=O)Nc2nc3c(s2)CCCC3)c2ccccc2n1 4.47 µM
CC=C(/C(=C/C)c1ccc(O)cc1)c1ccc(O)cc1 3.16 µM
O=C(O)[C@H]1C[C@@H](CP(=O)(O)O)CCN1 7.94 µM
COc1cc(C)nc(N2CCCC(C(=O)Nc3cc(Cl)ccc3OC)C2)n1 (stereo unspecified) 0.126 µM
COC(=O)C1=C(C)NC2=C(C(=O)CCC2)C1c1cn(Cc2ccc(Cl)cc2Cl)nc1-c1ccccc1 (stereo unspecified) 2.24 µM
Cc1cccc(C)c1NC(=O)/C(C#N)=C/c1cccs1 4.47 µM
Cc1sc(NC(=O)C2CCCCC2)c(C#N)c1-c1ccccc1 2.82 µM
C[C@H](C(=O)c1ccccc1)[C@@H](c1ccccc1)N1CCOCC1 1.58 µM
CCOc1cccc(/C(O)=C2/C(=O)C(=O)N(Cc3ccco3)C2c2ccncc2)c1 (stereo unspecified) 10 µM
Cc1nn(C(C)C(=O)Nc2ccc(Cl)cn2)c(C)c1[N+](=O)[O-] (stereo unspecified) 3.16 µM
COC(=O)[C@@H]1C[C@H]1[C@@H](NC(=O)c1ccccc1)c1ccccc1 1.26 µM
CCc1ccc(C(=O)CN(C#N)c2nc(C)cc(C)n2)cc1 10 µM
O=C1N(c2ccccc2)c2ccccc2C1(Cc1ccncc1)Cc1ccncc1 0.2 µM

AC50, inactive:
COc1ncc2ncc(=O)n(C)c2n1
